Rtt109 HAT inh – blocks Candida albicans Rtt109/Vps75 acetyltransferase activity | purified Rtt109/Vps75, ThioGlo CoA-SH fluorescence, 4 h | Q5AAJ8 | inhibition, % at 34.9 µM | actives 0.16% (n = 330,000);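 active = inhibition of at least 50% in every replicate; inconclusive = best replicate reaches 50% inhibition but some replicates fall short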
Target sequence (Q5AAJ8 whole entry, looked up): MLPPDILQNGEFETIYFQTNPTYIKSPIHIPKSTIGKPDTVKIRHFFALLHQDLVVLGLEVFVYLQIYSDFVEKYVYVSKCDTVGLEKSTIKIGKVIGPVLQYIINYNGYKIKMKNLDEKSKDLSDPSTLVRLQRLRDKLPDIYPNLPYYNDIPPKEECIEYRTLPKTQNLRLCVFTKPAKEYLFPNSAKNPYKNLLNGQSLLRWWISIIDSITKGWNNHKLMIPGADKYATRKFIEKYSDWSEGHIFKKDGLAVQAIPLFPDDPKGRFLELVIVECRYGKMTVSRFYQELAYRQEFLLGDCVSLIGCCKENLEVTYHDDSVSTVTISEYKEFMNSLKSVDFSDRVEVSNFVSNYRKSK
ABHD5-PLIN5 inh – ABHD5-PLIN5 protein interaction inhibition. Q00G26+Q8WTS1. Split G. princeps luciferase complementation, luminescence, 4 h. inhibition, % at 4 µM. actives 0.78% (n = 360,000);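 active = inhibition above the mean inhibition across every tested compound plus 3 SD, cut at about 22% in these data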;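 note: 0% = DMSO only wells and the 100% control is not disclosed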
rCAG RNA binder – molecules binding r(CAG) RNA repeats. r(CAG) RNA repeat, TO-PRO-1 dye displacement fluorescence. inhibition, % at 3 µM. actives 1.3% (n = 370,000);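 active = inhibition above the plate cutoff, the mean of all test compounds on that plate plus 3 SD, cut at about 35% in these data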;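 note: 0% = DMSO alone and 100% = 100 µM mitoxantrone as full dye displacement; higher means more dye released from RNA so lower well fluorescence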
LANA-H2A inh – blocks KSHV LANA binding to histone H2A/H2B | actives 0.6% (n = 320,000) | Q9QR71 | inhibition, % (test concentration not listed) | cell-free LANA-H2A/H2B peptide, fluorescence polarization; in the data active = inhibition mostly above about 10%, no sharp cut-off; inactive = mostly below about 6.7%
ALR inh – inhibitors of human sulfhydryl oxidase ALR | P55789 | purified ALR, DTT oxidation, H2O2 HRP-luminol luminescence | inhibition, % (concentration not given with the values) | actives 3.8% (n = 290,000) | AID 485317;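 active = mean replicate inhibition above about 79%, with every replicate also reaching it, limit read from the data; inconclusive = only one of the two criteria met; inactive = mean below limit and not every replicate reaching it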
PRMT1 FP inh – inhibitors of human PRMT1; actives 1.3% (n = 370,000); AID 652257; inhibition, % at 2.79 µM; recombinant PRMT1, activity-based probe fluorescence polarization;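 active = inhibition above about 21% made by adding two undisclosed values, limit read from the data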
Target sequence (Q99873 whole entry, looked up): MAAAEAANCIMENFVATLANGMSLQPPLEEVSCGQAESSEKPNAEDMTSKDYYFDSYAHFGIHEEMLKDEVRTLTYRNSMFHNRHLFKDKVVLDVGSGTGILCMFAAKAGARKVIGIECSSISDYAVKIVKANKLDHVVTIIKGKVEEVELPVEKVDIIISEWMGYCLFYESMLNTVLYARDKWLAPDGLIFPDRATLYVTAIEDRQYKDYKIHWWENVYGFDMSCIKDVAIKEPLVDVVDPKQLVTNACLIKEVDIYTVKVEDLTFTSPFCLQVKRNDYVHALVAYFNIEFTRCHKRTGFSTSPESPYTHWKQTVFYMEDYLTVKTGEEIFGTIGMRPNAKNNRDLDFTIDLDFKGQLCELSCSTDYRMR
rCAG binder conf – r(CAG) RNA repeat binding, confirmation; shares compounds with rCAG RNA binder; TO-PRO-1 dye displacement fluorescence; inhibition, % at 3 µM; actives 70% (n = 4,300);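 active = inhibition above a per-plate cutoff, the mean inhibition of sample wells plus 3 SD, cut at about 35% in these data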;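 note: loss of TO-PRO-1 fluorescence as compound displaces dye from 1x1 AA loop RNA; 0% = DMSO only wells and 100% = 100 µM mitoxantrone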
DNA CAG counter – disrupts DNA CAG TO-PRO-1 complex, flagging rCAG hits. d(CAG) DNA oligo TO-PRO-1 dye displacement, fluorescence. inhibition, % at 3 µM. AID 652068. shares compounds with rCAG RNA binder. actives 94% (n = 4,300);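 active = inhibition above its plate's cutoff, the mean test-well inhibition plus 3 SD, cut at about 4.8% in these data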;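 note: 0% = DNA dye mix with DMSO and 100% = 100 µM mitoxantrone; hits displace the dye from DNA and so lower well fluorescence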
dCAG dye DR – disrupts DNA CAG TO-PRO-1 complex in dose response. DNA CAG/GTC duplex TO-PRO-1 dye displacement fluorescence. actives 20% (n = 250). IC50, µM. shares compounds with rCAG RNA binder; in the data active = IC50 below about 10 µM
PRMT1 inh conf – PRMT1 (human) inhibition, FP confirmation; inhibition, % at 2.79 µM; actives 42% (n = 3,300); shares compounds with PRMT1 FP inh; recombinant His-PRMT1, activity-based probe fluorescence polarization;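 active = mean inhibition across replicates above the hit cutoff derived for the earlier primary screen, cut at about 22% in these data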
An asterisk follows results filed as active; i = inactive; ? = inconclusive; . = no result shown. Only some compounds are listed: those with a hit (about 5.9% of all), similar ones and a draw of the others.

SMILES | Rtt109 HAT inh | ABHD5-PLIN5 inh | rCAG RNA binder | LANA-H2A inh | ALR inh | PRMT1 FP inh | rCAG binder conf | DNA CAG counter | PRMT1 inh conf | others
COc1cc(C)c2c(c1C=O)Oc1c(c(C)c(O)c3c1C(O)OC3=O)OC2=O (stereo not drawn) | -8 | 18 | 54* | -11 | 37 | 38* | 34 | 7.0* | -5
CN1CCc2c(n(CC(O)CNCc3ccccc3)c3ccccc23)C1=O (stereo not drawn) | -1 | 4 | -7 | -1 | -17 | -3 | . | . | .
CCN(CC)c1ccc(C=NN2CCCCCC2)cc1 | 5 | 1 | 7 | . | . | 4 | . | . | .
O=C1C(=Cc2cn(-c3ccccc3)nc2-c2ccc(OCc3ccccc3)cc2)SC(=S)N1CCS(=O)(=O)O | . | -2 | 59* | . | . | 43* | 72* | 49* | 5
O=S(=O)(O)c1cc(O)c(N=Nc2ccc(O)cc2O)c2ccccc12 | 0 | 12 | 65* | . | . | 44* | 94* | 67* | 43*
COc1ccc(/C=C2\C(=O)N(c3c(Cl)cc(Cl)cc3Cl)N=C2NC(=O)c2cccc([N+](=O)[O-])c2)cc1 | -8 | -5 | . | . | 2 | . | . | . | .
O=C(NCC1CCN(C(=O)C(=O)c2cc3ccccc3o2)CC1)c1ccncc1 | . | . | 2 | . | . | -2 | . | . | .
CCCN(Cc1cc2cc(OC)ccc2[nH]c1=O)C(=O)c1ccco1 | -2 | -2 | -4 | -4 | -29 | 2 | . | . | .
Cc1nc2ccc(S(=O)(=O)NC(CC(C)C)C(=O)O)cc2s1 (stereo not drawn) | 2 | 0 | 5 | -4 | . | 35* | . | . | 3
O=C(CSc1nc(-c2ccc(Cl)cc2)[nH]c(=O)n1)Nc1cccc(Cl)c1 | 23 | -10 | 57* | -1 | 99* | 51* | 66* | 30* | 0
CC(C)[C@H]1/C(=C/C2CC2)N2C(=O)C[C@@H](c3ccccc3)N=C2N1Cc1ccc2c(c1)OCO2 | . | . | 6 | . | . | -1 | . | . | .
COCc1cc(=O)n2[nH]c(-c3ccsc3-n3c(C)ccc3C)cc2n1 | -2 | 6 | 40* | 4 | 5 | 45* | 39* | 17* | 4
Cc1ccc(NC(=O)C2CCCN2S(=O)(=O)c2cccnc2)c(C)c1 (stereo not drawn) | . | . | 0 | . | . | 3 | . | . | .
CN(C)c1ncnc2c1ncn2[C@H]1CN(C2CCCC2)C[C@@H](CO)O1 | . | -8 | -2 | . | . | 2 | . | . | .
COc1ccc(Cl)cc1C(=O)Nc1ccncc1 | 5 | 0 | -3 | 0 | -9 | 4 | . | . | .
Cc1cccc(NCCC(=O)c2ccc([N+](=O)[O-])cc2)c1C | -14 | -3 | 1 | 1 | . | 50* | . | . | 66*
Cc1ccc(S(=O)(=O)N2[C@@H](c3ccc(Cl)cc3)C(C(=O)O)=CC[C@H]2c2cccc(C)c2)cc1 | 20 | 0 | 4 | -6 | 21 | 0 | . | . | .
Nc1c(C(=O)Nc2ccc(F)cc2)sc2nc(-c3ccco3)ccc12 | 0 | 10 | 35* | 0 | 3 | 44* | 55* | 26* | 30*
NC(=S)NN=Cc1ccc(-c2ccc(S(=O)(=O)Nc3ncccn3)cc2)o1 | -2 | -11 | 30 | . | . | 32* | . | . | 19
C=CCNc1ccccc1S(=O)(=O)NCc1ccccc1 | -8 | -7 | 2 | . | . | -2 | . | . | .
Cn1c2cc(S(C)=O)sc2c2cnn(Cc3cccc(N)c3)c(=O)c21 (stereo not drawn) | . | . | . | . | . | -5 | . | . | .
N#Cc1c(SCC(=O)Nc2nccs2)sc2c(O)cc(=O)[nH]c12 | -1 | 2 | 71* | 3 | 99* | 51* | 52* | 24* | 27*
CN=c1scc(-c2cccs2)n1/N=C/c1ccc(O)c(O)c1O | -6 | -13 | 61* | 8 | 99* | 40* | 54* | 25* | 38*
C=CCN=c1scc(-c2ccco2)n1/N=C/c1ccc(O)c(O)c1O | ? | -9 | 44* | 10 | 99* | 29* | 59* | 29* | 31*
COc1ccc(-n2c(SCC(=O)Nc3nccs3)nnc2-c2ccoc2C)cc1 | -2 | -3 | -5 | 1 | 3 | -2 | . | . | .
SMILES | Rtt109 HAT inh | ABHD5-PLIN5 inh | rCAG RNA binder | LANA-H2A inh | ALR inh | PRMT1 FP inh | rCAG binder conf | DNA CAG counter | PRMT1 inh conf | others
O=C(/C=C/c1ccco1)NC(=S)Nc1ccc(Cl)cn1 | 1 | 2 | 39* | . | . | 29* | 14 | 6.9* | -3
N#Cc1c(-c2ccco2)nc(SCC(=O)Nc2cccc(Cl)c2)[nH]c1=O | 5 | 1 | 72* | 3 | 99* | 46* | 72* | 27* | 11 | dCAG dye DR=i
N#Cc1c(SCC(=O)Nc2nc3ccccc3s2)sc2c(O)cc(=O)[nH]c12 | -2 | -19 | 63* | . | 99* | 52* | 60* | 26* | 7 | dCAG dye DR=9.3*
COC(=O)[C@H](CC(C)C)N(CCc1cn(Cc2ccc(C)cc2)nn1)S(=O)(=O)c1ccccc1Br | . | . | 8 | . | . | -3 | . | . | .
O=c1cc(O)c2sc(Nc3ccc(F)cc3)nc2[nH]1 | -8 | -76 | 15 | -2 | 57 | 7 | . | . | .
Cc1sc2nc(SCC(=O)NCc3ccco3)n(-c3ccccc3)c(=O)c2c1C | -2 | -1 | -3 | 14 | -4 | 0 | . | . | .
COc1cccc(C(=O)Nc2nnc(S(=O)(=O)N3CCCC3)s2)c1 | -9 | 1 | 24 | -5 | -5 | -4 | . | . | .
COc1ccc(S(=O)(=O)NC(=O)C2(C)CCN2C(=O)CC2CC2)cc1 (stereo not drawn) | . | 1 | -1 | . | . | 4 | . | . | .
CCn1c2ccccc2c2cc(NC(=O)CSc3nnc(-c4ccccc4)n3Cc3ccco3)ccc21 | . | . | 35* | . | . | 80* | 27 | 15* | 65*
O=c1nc2c(O)cccn2c2c1c(=O)[nH]c1ccccc12 | -9 | 6 | 40* | . | . | 34* | 2 | -1 | 34*
COC(=O)C[C@@H]1CC[C@H](NC(=O)Nc2cccc(F)c2)[C@@H](CO)O1 | . | 2 | 1 | . | . | -1 | . | . | .
O=C(O)c1ccccc1-c1ccc(C=c2sc3nc4cc(Br)cnc4n3c2=O)o1 | . | -10 | 81* | . | . | 84* | 72* | 39* | 25*
O=C(CCn1nnc(-c2cccs2)n1)N1CCCC1 | . | . | -1 | . | . | -1 | . | . | .
O=C(NN1C(=O)/C(=C/c2ccc(O)c([N+](=O)[O-])c2)SC1=S)c1ccccc1Cl | 1 | 3 | 39* | 1 | 10 | 28* | 15 | 5.5* | 15

Compound activity deposited in PubChem BioAssay by several laboratories.
